PubChem BioAssay (NCATS)
Unmarked numbers belong to inactive results. Results filed as inconclusive are left out. Where a call stands in place of a potency, no number is given. Activity calls are given as the source filed them. Unless noted, calls follow the shape of the dose curve; as a rule, active = well fitted curve in the direction sought with a large enough effect; inconclusive = small, poorly fitted or top-dose-only effect, or another doubt; inactive = no such curve, though single readings can be large; an effect the other way counts as inactive or inconclusive.

What was measured:
[1] = target: Lysosomal acid glucosylceramidase (Homo sapiens) (UniProt P04062); experiment: Glucocerebrosidase-p2 (AID 348; in the data active = potency below about 10 µM; also: potency is read from the fitted curve at half-maximal effect); details: purified GBA, blue fluorogenic substrate, 40 min
Summary of the method: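 Normal human glucocerebrosidase (0.2 nM) with blue fluorogenic substrate (80 uM final) in citrate/phosphate pH 5.9 with 10mM sodium taurocholate, 0.01% tween-20; 40 min RT, NaOH/glycine stop; fluorescence Ex 365/Em 440; AC50 from a titration from 0.6 nM upwards.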

[2] = AP1 Signaling Pathway (AID 357; active = well fitted curve in either direction with a large enough effect, not every such curve was filed as active); details: ME-180 AP-1-bla reporter, EGF-induced, beta-lactamase ratio, 5 h; at 7.69 µM (top of the series) unless noted
Summary of the method: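 AP-1-bla ME-180 cells with beta-lactamase reporter under AP-1 response element, stimulated with EC50 EGF; compounds titrated, 5 hours at 37 degrees Celsius. CCF4 read at 460/530 nm ratio; positive and negative modulators judged by AC50.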

[3] = target: Cytochrome P450 1A2 (Homo sapiens) (UniProt P05177); experiment: p450-cyp1a2 (AID 410; calls by dose curve; also: potency is read from the fitted curve at half-maximal effect); details: recombinant CYP1A2, luciferin-ME demethylation, luminescence; series mostly up to 57 µM
Summary of the method: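 20nM CYP1A2, 100uM Luciferin-ME (=Km), 100mM KPO4; cpd 10 min RT; +NADPH regen, 60 min RT; stop/detect 20 min; luminescence. Normalized to furafylline 57 uM = full inhibition.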

[4] = Stat Signaling Pathway (AID 446; active = well fitted curve in either direction with a large enough effect, not every such curve was filed as active;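 also: ME-180 cervical cancer cells given 40 pM IL-6 alongside compound; SIE-controlled beta-lactamase reporter measured as 460/530 nm FRET emission ratio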); details: ME-180 (cervical carcinoma) SIE beta-lactamase reporter, IL-6 stimulated, 5 h; at 7.69 µM (top of the series) unless noted
Summary of the method: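 Overnight-plated ME-180 cells bearing a STAT Inducible Element beta-lactamase reporter; 5 h co-exposure to compound and 40 pM IL-6; values normalized to 300 pM IL-6 and 125 nM JAK inhibitor controls.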

[5] = target: Glucocorticoid receptor (Homo sapiens) (UniProt P04150); experiment: GR-EFC Redistribution (AID 451; calls by dose curve; also: potency is read from the fitted curve at half-maximal effect); details: CHO-K1 GR-EFC translocation, beta-gal luminescence, 2 h
Summary of the method: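 CHO-K1 cells stably expressing nuclear-localized β-gal enzyme acceptor and GR fused C-terminally to the enzyme donor fragment; ligand-driven nuclear translocation restores β-gal by complementation. Compounds titrated up to 46 uM final, 2 h at 37 °C; luminescence read.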

[6] = target: Mitogen-activated protein kinase 10 (Mus musculus) (UniProt Q61831); experiment: JNK3 AlphaScreen Assay (AID 530; active = well fitted curve in either direction with a large enough effect, not every such curve was filed as active;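 also: kinase came from lysate of stimulated human HepG2 cells; signal reports phosphorylation of biotinylated GST-cJun 1-79 at Ser73 with 10 µM ATP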); details: JNK3 lysate, c-Jun phosphorylation; series mostly up to 57.1 µM
Summary of the method: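 Biotinylated GST-cJun(1-79) served as substrate for JNK3 in HepG2 lysates stimulated with IL-1beta and TNF-alpha. ATP was 10 uM final, pH 7.6. Ser73 phosphorylation was quantified by AlphaScreen (680 nm excitation).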

[7] = Primary qHTS for small molecule stabilizers of the endoplasmic reticulum resident proteome: Secreted ER Calcium Modulated Protein (SERCaMP) assay (AID 1508630); details: SH-SY5Y GLuc-SERCaMP (Gaussia luciferase released on ER calcium loss) secretion, thapsigargin, luminescence; series mostly up to 38.4 µM
Summary of the method: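 The SH-SY5Y reporter protocol was run at 3 concentrations up to 38.3 uM (primary) or 11 concentrations (follow-up): 16 h compound, 100 nM thapsigargin for 4 h, then extracellular luciferase luminescence.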

[8] = target: Rap guanine nucleotide exchange factor 3 (Homo sapiens) (UniProt O95398); experiment: Confirmatory qHTS for antagonist of cAMP-regulated guanine nucleotide exchange factor 3 (EPAC1) (AID 1645880); details: EPAC1 Rap1B-BODIPY-GDP exchange, fluorescence; series mostly up to 115 µM; also: nearly all actives have a fitted effect of over 55% in size
Summary of the method: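 Released BODIPY-GDP fluoresces less than Rap1-bound BODIPY-GDP; the signal is followed at 480/540 nm at 5-min intervals over 30 min, after 5 min at room temperature. Reactions contain 100 nM EPAC1, 250 nM RAP1B-BODIPY-GDP and 50 uM GDP; results are normalized to ATA and DMSO.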

[9] = target: Rap guanine nucleotide exchange factor 4 (Homo sapiens) (UniProt Q8WZA2); experiment: Confirmatory qHTS for agonist of cAMP-regulated guanine nucleotide exchange factor 4 (EPAC2) (AID 1645884); details: EPAC2 GEF activity, Rap1B-BODIPY-GDP fluorescence; series mostly up to 154 µM;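 also: nucleotide exchange releases bodipy-GDP from Rap1 and this lowers its fluorescence; potency is read from the fitted curve at half-maximal effect; nearly all actives have a fitted effect of over 65% in size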
[10] = target: Rap guanine nucleotide exchange factor 4 (Homo sapiens) (UniProt Q8WZA2); experiment: Confirmatory qHTS for antagonist of cAMP-regulated guanine nucleotide exchange factor 4 (EPAC2) (AID 1645885); details: EPAC2 Rap1B-BODIPY-GDP exchange fluorescence, biochemical; series mostly up to 114 µM; also: nearly all actives have a fitted effect of over 25% in size
[11] = NFAT Signaling Pathway (AID 444; active = well fitted curve in either direction with a large enough effect, not every such curve was filed as active;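 also: carbachol stimulus at about its EC50 of 1 µM final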); details: Jurkat NFAT-bla M1, carbachol, beta-lactamase ratio, 5 h; at 7.69 µM (top of the series) unless noted
Summary of the method: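 Jurkat cells carrying an NFAT-driven β-lactamase reporter and co-transfected muscarinic M1 receptor were treated with compound plus carbachol (1 uM final, an EC50 level) for 5 h at 37 °C. CCF4 loading followed for 1 h at RT; 460/530 nm ratio gave %activity.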

[12] = target: Glucocorticoid receptor (Homo sapiens) (UniProt P04150); experiment: GR-GFP Redistribution (AID 450;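 active = compounds whose dose series gives a full or clear partial fitted curve of increased nuclear translocation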; also: potency is read from the fitted curve at half-maximal effect); details: U2OS GR-GFP nuclear translocation, laser cytometry, 2 h
[13] = target: 3',5'-cyclic-AMP phosphodiesterase 4B (Homo sapiens) (UniProt Q07343); experiment: qHTS Assay for Inhibitors of PDE-IV (AID 607; active = well fitted activation curve with a large enough effect in the main read-out, with a control signal flat, not every such curve was filed as active); details: HEK293 ACTOne CNG channel cells, membrane potential fluorescence; series mostly up to 22.9 µM
Summary of the method: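 Live HEK293 cells with a modified cyclic nucleotide-gated (CNG) channel report intracellular cAMP via membrane-potential dye fluorescence (ex 535/em 590 nm). Endogenous PDE-IV was targeted. Compounds were tested at up to 22.9 uM final; RO 20-1724 100 uM served as control.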

[14] = target: Cytochrome P450 3A4 (Homo sapiens) (UniProt P08684); experiment: qHTS Assay for Inhibitors and Substrates of Cytochrome P450 3A4 (AID 884); details: recombinant CYP3A4, Luciferin-PPXE luminescence; series mostly up to 57.1 µM; also: potency is read from the fitted curve at half-maximal effect; nearly all actives have a fitted effect of over 50% in size
Summary of the method: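 Luminescent readout of luciferin produced by CYP3A4 (20 nM) dealkylation of Luciferin-PPXE, 25 uM (its KM). NADPH-driven reaction ran 60 min at RT after 10 min compound preincubation; data scaled to 57 uM ketoconazole as 100% inhibition.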

[15] = target: Cytochrome P450 3A4 (Homo sapiens) (UniProt P08684); experiment: qHTS Assay for Activators of Cytochrome P450 3A4 (AID 885); details: recombinant CYP3A4, Luciferin-PPXE luminescence, 60 min; series mostly up to 57.1 µM; also: nearly all actives have a fitted effect of over 65% in size
Summary of the method: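 Using 20nM recombinant human CYP3A4 in potassium phosphate (200mM), substrate Luciferin-PPXE at 25uM, luminescent luciferin detection followed a 60-min RT NADPH reaction; data scaled to 57 uM ketoconazole.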

[16] = target: Dual specificity protein kinase CLK4 (Homo sapiens) (UniProt Q9HAZ1); experiment: qHTS Assay for Inhibitors of CDC-like Kinase 4 (Kinase-Glo Assay) (AID 1770); details: recombinant Clk4, Kinase-Glo ATP depletion luminescence; series mostly up to 66.7 µM; also: nearly all actives have a fitted effect of over 65% in size; also: potency is read from the fitted curve at half-maximal effect
Summary of the method: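 Recombinant human Clk4 (25 nM) phosphorylated RS repeat peptide (100 uM) with 1 uM ATP in Tris pH 7.5/MgCl2/EGTA/DTT/Triton buffer for 4.5 h at room temperature. Residual ATP was quantified by Kinase-Glo luciferase luminescence.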

[17] = target: Dual specificity protein kinase CLK4 (Homo sapiens) (UniProt Q9HAZ1); experiment: qHTS Assay for Inhibitors of CDC-like Kinase 4 (ADP-FP Assay) (AID 1795); details: Transcreener ADP fluorescence polarization; series mostly up to 50 µM; also: nearly all actives have a fitted effect of over 60% in size
Summary of the method: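 Recombinant human Clk4 (6.25 nM) phosphorylated RS repeat peptide (100 uM) with 1 uM ATP in Tris pH 7.5/MgCl2/EGTA/DTT/Triton buffer for one hour. ADP was quantified by Transcreener competitive fluorescence polarization against an ADP calibration curve.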

[18] = target: Ubiquitin carboxyl-terminal hydrolase 1 (Homo sapiens) (UniProt O94782); experiment: Inhibitors of USP1/UAF1: Pilot qHTS (AID 504865); details: purified USP1/UAF1, Ub-rhodamine cleavage fluorescence; series mostly up to 54.9 µM;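 also: rhodamine fluorescence freed from ubiquitin-rhodamine substrate followed over time; top concentration of the series differs between compounds; nearly all actives have a fitted effect of over 35% in size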
Summary of the method: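 USP1/UAF1 complex (1nM) preincubated with compound 15 min at room temperature, then Ub-Rho substrate (150nM final) added. Fluorescence read kinetically at 480/540 nm, 6 reads every 60 seconds. Buffer: 50mM HEPES pH 7.8, 0.5mM EDTA, 0.1 mg/ml BSA, 1mM TCEP, 0.01% Tween-20.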

[19] = target: Rap guanine nucleotide exchange factor 3 (Homo sapiens) (UniProt O95398); experiment: Confirmatory qHTS for agonist of cAMP-regulated guanine nucleotide exchange factor 3 (EPAC1) (AID 1645881); details: EPAC1 Rap1B BODIPY-GDP exchange fluorescence; series mostly up to 154 µM;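 also: EPAC1 catalysed release of BODIPY-GDP from Rap1B seen as fluorescence loss; nearly all actives have a fitted effect of over 75% in size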

Sequence of Rap guanine nucleotide exchange factor 4 (Homo sapiens) (Q8WZA2 whole entry, looked up): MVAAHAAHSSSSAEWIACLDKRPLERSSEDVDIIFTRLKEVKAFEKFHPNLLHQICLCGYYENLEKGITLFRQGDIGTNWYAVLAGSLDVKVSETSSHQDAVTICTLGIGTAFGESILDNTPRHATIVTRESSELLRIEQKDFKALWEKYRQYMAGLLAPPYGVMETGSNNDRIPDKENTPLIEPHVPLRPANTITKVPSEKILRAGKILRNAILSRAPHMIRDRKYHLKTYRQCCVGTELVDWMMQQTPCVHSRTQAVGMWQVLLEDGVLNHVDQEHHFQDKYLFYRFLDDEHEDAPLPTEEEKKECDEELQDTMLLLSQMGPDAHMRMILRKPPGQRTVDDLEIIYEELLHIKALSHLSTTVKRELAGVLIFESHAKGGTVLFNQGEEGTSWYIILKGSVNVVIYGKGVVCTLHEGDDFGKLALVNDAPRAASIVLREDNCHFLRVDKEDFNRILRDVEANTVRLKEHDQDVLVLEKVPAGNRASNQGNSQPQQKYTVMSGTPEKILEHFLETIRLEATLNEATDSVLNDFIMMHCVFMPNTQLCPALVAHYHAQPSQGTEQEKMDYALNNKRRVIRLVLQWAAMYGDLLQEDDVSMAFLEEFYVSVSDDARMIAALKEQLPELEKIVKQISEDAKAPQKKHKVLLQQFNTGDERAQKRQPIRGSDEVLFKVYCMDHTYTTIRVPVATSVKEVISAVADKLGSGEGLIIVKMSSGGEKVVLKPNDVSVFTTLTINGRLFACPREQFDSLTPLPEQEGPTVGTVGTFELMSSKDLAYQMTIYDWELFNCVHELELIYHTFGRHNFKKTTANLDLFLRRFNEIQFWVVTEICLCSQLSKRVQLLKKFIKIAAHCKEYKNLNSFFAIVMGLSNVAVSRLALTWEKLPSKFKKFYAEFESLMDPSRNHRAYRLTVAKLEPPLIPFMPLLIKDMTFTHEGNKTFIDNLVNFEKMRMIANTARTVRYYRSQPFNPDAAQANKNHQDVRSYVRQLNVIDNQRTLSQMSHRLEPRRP
Sequence of 3',5'-cyclic-AMP phosphodiesterase 4B (Homo sapiens) (Q07343 whole entry, looked up): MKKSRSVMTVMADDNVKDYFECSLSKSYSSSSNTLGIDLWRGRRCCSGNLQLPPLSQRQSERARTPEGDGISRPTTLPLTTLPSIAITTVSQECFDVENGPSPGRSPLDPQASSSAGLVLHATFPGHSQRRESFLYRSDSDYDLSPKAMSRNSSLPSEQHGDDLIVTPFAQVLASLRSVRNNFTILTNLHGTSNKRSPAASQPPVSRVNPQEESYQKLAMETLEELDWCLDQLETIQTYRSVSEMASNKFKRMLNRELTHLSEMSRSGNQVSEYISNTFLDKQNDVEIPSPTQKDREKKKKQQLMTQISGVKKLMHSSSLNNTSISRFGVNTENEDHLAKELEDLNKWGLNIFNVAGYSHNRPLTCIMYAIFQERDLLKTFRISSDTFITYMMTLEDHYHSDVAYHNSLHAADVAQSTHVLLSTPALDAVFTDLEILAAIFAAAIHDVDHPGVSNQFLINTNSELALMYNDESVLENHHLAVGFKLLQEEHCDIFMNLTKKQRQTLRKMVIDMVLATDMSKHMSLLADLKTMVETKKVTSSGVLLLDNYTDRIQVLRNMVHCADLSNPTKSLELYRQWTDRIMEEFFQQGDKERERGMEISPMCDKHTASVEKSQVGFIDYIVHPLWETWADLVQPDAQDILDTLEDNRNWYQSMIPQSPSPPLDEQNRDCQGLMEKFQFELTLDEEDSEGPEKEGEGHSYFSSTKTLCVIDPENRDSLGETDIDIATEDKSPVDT
Sequence of Dual specificity protein kinase CLK4 (Homo sapiens) (Q9HAZ1 whole entry, looked up): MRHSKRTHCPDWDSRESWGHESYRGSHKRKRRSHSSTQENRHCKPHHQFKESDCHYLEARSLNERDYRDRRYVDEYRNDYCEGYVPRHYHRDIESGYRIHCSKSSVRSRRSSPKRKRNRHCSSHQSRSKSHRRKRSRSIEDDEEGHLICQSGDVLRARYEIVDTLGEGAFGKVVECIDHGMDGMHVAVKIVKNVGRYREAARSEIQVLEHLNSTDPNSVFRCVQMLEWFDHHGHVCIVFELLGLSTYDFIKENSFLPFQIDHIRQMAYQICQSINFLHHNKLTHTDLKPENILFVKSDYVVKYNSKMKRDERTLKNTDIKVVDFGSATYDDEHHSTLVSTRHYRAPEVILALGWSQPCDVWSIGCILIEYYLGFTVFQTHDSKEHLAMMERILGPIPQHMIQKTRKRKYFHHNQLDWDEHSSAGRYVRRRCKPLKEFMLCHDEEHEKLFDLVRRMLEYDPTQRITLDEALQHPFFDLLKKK
Sequence of Cytochrome P450 1A2 (Homo sapiens) (P05177 whole entry, looked up): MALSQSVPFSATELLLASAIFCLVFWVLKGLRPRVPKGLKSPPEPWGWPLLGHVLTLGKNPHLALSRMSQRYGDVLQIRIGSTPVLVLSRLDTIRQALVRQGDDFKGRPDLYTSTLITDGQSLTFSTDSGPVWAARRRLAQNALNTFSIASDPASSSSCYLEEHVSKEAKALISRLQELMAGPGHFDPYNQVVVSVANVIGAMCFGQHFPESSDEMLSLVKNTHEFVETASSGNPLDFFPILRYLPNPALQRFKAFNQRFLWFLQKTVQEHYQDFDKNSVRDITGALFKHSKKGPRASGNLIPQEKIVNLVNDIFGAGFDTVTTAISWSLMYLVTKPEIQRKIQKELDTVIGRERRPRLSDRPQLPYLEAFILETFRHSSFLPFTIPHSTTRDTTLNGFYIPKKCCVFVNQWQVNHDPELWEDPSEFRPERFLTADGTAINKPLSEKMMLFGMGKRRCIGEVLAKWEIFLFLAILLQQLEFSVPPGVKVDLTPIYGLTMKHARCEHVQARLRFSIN
Sequence of Lysosomal acid glucosylceramidase (Homo sapiens) (P04062 whole entry, looked up): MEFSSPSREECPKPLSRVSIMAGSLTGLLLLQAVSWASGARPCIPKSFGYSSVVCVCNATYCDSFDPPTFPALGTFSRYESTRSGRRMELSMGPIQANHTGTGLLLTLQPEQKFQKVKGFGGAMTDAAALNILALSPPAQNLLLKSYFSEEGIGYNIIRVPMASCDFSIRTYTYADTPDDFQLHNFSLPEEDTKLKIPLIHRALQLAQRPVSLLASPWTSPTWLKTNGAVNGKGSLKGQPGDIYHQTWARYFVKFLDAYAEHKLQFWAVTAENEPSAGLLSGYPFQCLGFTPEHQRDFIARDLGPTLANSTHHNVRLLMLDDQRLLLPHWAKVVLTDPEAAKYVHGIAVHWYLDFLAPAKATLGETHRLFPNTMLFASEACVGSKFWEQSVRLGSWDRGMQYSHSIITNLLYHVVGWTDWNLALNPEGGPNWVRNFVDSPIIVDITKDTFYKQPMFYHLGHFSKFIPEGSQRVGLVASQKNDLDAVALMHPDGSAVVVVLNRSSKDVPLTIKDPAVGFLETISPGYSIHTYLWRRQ
Sequence of Rap guanine nucleotide exchange factor 3 (Homo sapiens) (O95398 whole entry, looked up): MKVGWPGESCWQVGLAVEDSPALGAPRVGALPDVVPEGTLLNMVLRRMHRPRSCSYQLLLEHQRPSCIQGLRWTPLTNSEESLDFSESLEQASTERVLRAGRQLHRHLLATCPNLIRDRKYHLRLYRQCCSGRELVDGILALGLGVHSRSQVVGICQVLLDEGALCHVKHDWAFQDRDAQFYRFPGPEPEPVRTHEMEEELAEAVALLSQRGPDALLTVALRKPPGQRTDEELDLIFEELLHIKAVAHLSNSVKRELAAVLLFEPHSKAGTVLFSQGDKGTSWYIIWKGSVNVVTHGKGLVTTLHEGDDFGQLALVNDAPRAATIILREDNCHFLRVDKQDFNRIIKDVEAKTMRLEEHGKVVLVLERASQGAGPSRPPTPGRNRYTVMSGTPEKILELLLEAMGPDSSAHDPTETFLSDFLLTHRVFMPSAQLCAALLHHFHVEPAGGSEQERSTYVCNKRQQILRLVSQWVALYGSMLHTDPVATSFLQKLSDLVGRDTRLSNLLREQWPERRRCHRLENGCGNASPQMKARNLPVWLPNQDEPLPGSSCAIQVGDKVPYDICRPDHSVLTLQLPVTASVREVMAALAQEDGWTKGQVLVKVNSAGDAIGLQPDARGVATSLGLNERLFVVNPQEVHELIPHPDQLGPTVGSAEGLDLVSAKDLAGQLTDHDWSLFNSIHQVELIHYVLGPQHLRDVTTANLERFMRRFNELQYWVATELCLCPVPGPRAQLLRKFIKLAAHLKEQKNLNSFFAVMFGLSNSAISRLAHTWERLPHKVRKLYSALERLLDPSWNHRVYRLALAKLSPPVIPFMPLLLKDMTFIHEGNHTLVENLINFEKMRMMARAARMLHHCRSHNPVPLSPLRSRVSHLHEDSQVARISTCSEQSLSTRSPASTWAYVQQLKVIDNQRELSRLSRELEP
Sequence of Glucocorticoid receptor (Homo sapiens) (P04150 whole entry, looked up, the tested form may be a part): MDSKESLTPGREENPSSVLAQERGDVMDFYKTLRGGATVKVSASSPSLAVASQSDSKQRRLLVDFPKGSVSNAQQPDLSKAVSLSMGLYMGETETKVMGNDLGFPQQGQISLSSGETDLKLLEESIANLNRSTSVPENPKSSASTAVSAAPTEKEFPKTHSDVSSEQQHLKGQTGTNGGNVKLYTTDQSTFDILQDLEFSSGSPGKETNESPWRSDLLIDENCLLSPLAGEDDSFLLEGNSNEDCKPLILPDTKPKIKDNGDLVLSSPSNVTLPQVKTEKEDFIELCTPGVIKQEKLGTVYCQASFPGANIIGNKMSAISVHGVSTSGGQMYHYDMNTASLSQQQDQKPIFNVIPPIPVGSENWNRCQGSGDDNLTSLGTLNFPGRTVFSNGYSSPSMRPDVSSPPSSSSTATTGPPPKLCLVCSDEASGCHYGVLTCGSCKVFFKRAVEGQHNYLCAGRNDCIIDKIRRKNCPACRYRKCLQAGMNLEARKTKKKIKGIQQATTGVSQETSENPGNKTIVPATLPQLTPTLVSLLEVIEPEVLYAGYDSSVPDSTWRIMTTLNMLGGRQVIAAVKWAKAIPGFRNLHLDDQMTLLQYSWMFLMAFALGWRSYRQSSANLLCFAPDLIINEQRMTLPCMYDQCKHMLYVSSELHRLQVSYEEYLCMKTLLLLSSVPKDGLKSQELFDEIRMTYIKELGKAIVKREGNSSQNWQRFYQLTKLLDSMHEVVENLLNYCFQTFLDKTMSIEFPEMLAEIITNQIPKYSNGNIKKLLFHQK

SMILES	Potency [1] [µM]	activity change, negative = inhibition [2] [%]	Potency [3]	activity, negative = inhibition [4] [%]	Potency [5] [µM]	Potency [6]	outcome [7]	Potency [8]	Potency [9]	Potency [10]	activity change, negative = inhibition [11] [%]	Potency [12] [µM]	Potency [13]	Potency [14]	Potency [15]	Potency [16]	Potency [17]	Potency [18]	Potency [19]
COc1ccc(-c2nc3cnc(Nc4ccccc4)nc3n(CCC#N)c2=O)cc1	> 11.4	-3.18	0.501 µM (active)	-4.64	> 46	inactive	inactive	inactive	70.6 µM (active)	inactive									
COc1cccc(-c2cc(NCc3ccc(OC)cc3OC)ncn2)c1	> 11.4		2 µM (active)	-9.18	> 46	inactive	inactive	inactive			-8.15	> 46	inactive	2.51 µM (active)	inactive	31.6 µM (active)	inactive	inactive	inactive
O=c1c(-c2ccc(F)cc2)nc2cnc(Nc3ccccc3)nc2n1Cc1cccs1	> 11.4	-11.9	2 µM (active)		> 46	inactive	inactive	inactive		inactive			inactive						
N#CCCn1c(=O)c(-c2ccc(Cl)cc2)nc2cnc(Nc3ccccc3)nc21	> 11.4	-28		-24.6	> 46	inactive	inactive	inactive	79.3 µM (active)	inactive		> 9.22	inactive			inactive	inactive	inactive	
